Screening results: PubChem, National Center for Advancing Translational Sciences (NCATS)
Rab9 promoter act = activates the Rab9 promoter; Huh7 Rab9 promoter-luciferase reporter, luminescence, 24 h; Potency, µM (highest dose often 9.22 µM), for the others: at the top dose activation, negative = inhibition, actives largely listed as activators; 2.8% of 320,000 active; AID 485297; further: % of control where 0% means no effect; nearly all actives have a fitted effect of over 60% in size
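Promoter activation is measured as luciferase luminescence in Huh7 cells stably transfected with a Rab9 promoter–luciferase construct, following 24 h compound exposure at 37 °C and 10 min reagent incubation at ambient temperature.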
ELG1 genotox = genotoxicity induction in ELG1-luciferase HEK293T cells; HEK293T ELG1-luciferase reporter, luminescence, 16 h; Potency, µM (highest dose often 46 µM), without a hit: at the top dose activity change, positive = activation, hits mostly activators; 1.3% of 330,000 active; AID 504466; further: % of control where 0% means no effect; nearly all actives have a fitted effect of over 60% in size
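Step 1: seed 2,000 HEK293T ELG1-luciferase cells per well. Step 2: add compound or DMSO, incubate 16 hr at 37 °C. Step 3: ONE-Glo, 30 min at room temperature, read luminescence.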
FLuc modulator = counter-screen for miR-21 project: firefly luciferase inhibitors or activators. P08659. purified FLuc, Km substrates, luminescence inhibition. Potency, µM (series often up to 57.5 µM), for the others: top-dose activity change, negative = inhibition, most hits filed as inhibitors. 6.9% of 360,000 active. AID 588342;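 further: plate controls were vehicle for no effect and reference inhibitor for full effect; nearly all actives have a fitted effect of over 55% in size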
Target sequence (P08659 whole entry, looked up): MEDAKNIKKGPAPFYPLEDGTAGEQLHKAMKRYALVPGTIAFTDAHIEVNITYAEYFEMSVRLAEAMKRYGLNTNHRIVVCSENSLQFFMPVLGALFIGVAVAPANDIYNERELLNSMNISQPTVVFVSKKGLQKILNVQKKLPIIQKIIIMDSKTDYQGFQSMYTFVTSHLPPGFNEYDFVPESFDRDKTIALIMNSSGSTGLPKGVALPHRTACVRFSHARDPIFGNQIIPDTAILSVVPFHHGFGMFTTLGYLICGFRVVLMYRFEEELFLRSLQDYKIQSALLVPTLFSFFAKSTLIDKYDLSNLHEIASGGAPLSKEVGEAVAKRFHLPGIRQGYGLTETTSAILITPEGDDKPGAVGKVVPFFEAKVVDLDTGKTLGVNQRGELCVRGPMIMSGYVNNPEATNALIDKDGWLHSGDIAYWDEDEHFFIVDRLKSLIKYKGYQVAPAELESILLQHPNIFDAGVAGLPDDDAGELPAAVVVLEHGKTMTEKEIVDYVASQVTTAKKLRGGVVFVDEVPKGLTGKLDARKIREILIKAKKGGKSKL
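Biochemical qHTS of compounds, final roughly 60 µM downward over six points, against 10 nM purified firefly luciferase using Km concentrations of substrates (10 uM D-luciferin, 10 uM ATP) in Tris acetate pH 7.5 buffer; luminescence output.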
SMN2 splice up = SMN2 splice variant enhancement | HEK293 SMN2-luciferase splicing reporter, luminescence, 30-36 h | Potency, µM (highest dose often 46.1 µM), inactives show top-dose activity change, positive = activation, usual class: activators | 2.8% of 210,000 active; further: % of control where 0% means no effect; nearly all actives have a fitted effect of over 55% in size
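HEK293 cells carry an SMN2 […]–luciferase reporter in which exon 7 inclusion puts luciferase in frame. Cells were plated 10-12 h before compound addition, then incubated 30-36 h at 37C. ONE-Glo luminescence was read; sodium butyrate at 4.5 mM final served as control.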
Luc counter = Kinase-Glo luciferase inhibition (counter-screen); Q27757; Kinase-Glo luciferase, ATP luminescence, 8 min; Potency, µM (top dose mostly 38.3 µM), for inactives: top-dose activity change, negative = inhibition, usual class: inhibitors; 0.28% of 200,000 active; AID 1379; further: on the % scale 0 is the no-effect control and ±100 the full control effect; nearly all actives have a fitted effect of over 60% in size
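Kinase-Glo luciferase light output from ATP and luciferin was measured with 10 uM ATP, within the enzyme's linear range. Buffer: 50 mM imidazole pH 7.2, 50 mM KCl, 7 mM MgCl2, 0.01% Tween 20, 0.05% BSA; luminescence read after 8 min at ambient temperature.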
NPC1 prom act = activators of NPC1 promoter; 2.4% of 320,000 active; Potency, µM (top dose mostly 9.22 µM), for the others: top-dose activation, usual class: activators; Huh7 NPC1 promoter luciferase reporter, 24 h; further: % of control where 0% means no effect; nearly all actives have a fitted effect of over 60% in size
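NPC1 promoter–luciferase Huh7 cells; 24 h compound; luminescence.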
Starred values were filed as active, the others as inactive; [ ] = another dose, or the depositor's remark. The list is not random: actives were taken first. Their share in the collection is about 7.5%. The call rests on the fitted dose curve; in most records, active means well fitted curve in the direction sought with a large enough effect; inconclusive means small, poorly fitted or top-dose-only effect, or another doubt; inactive means no such curve, though single readings can be large; an effect the other way counts as inactive or inconclusive. Potency means the concentration at half of the fitted maximal effect.

Screening N#C/C(=C\c1ccc(-c2ccc(Cl)c(C(=O)O)c2)o1)c1nc2ccccc2[nH]1 returned Rab9 promoter act 15.2%, FLuc modulator 6.01µM*, SMN2 splice up 2.2% and NPC1 prom act 7.5%.
For CCOC(=O)c1c(S(=O)(=O)NCC(C)c2ccccc2)c(C)n(C)c1C (stereo not given) the results were Rab9 promoter act -0.5%, ELG1 genotox -0.3%[9.26 µM], FLuc modulator 0.3% and NPC1 prom act -3.6%.
`CCS(=O)(=O)c1ccc2oc(Nc3ccccc3Cl)nc2c1` gave Rab9 promoter act 0.631µM*, ELG1 genotox 5.17µM*, FLuc modulator 9.53µM* and NPC1 prom act 1.58µM*.
Screening CCOC(=O)N1CCC(N2Cc3cccc(C(=O)Nc4ccc(OCC)cc4)c3C2=O)CC1 returned Rab9 promoter act -1.7%, ELG1 genotox -6.7%, FLuc modulator 12µM* and NPC1 prom act 0.7%.
COc1cc(/C=N/NC(=O)c2cccc([N+](=O)[O-])c2)ccc1O was read as Rab9 promoter act 8.4%, ELG1 genotox 0.2%, FLuc modulator -16.6%, SMN2 splice up 6.2%, Luc counter 6.0% and NPC1 prom act -1.0%.
Screening O=C(OCc1cc(=O)n2nc(C3CC3)sc2n1)c1ccc(F)cc1 returned FLuc modulator -16.6%.
Screening Cc1ccc(CCNC(=O)c2cn(C)c3ccc(S(=O)(=O)N4CCC(C)CC4)cc3c2=O)cc1 returned FLuc modulator 4.2% and SMN2 splice up 3.4%.
Screening O=C(Nc1ccc2nc(SCC(=O)N3CCCC3)sc2c1)c1ccccc1 returned FLuc modulator -19.3%.
COc1ccc(/C=N/N=C(\N)c2nonc2N)cc1OC was read as Rab9 promoter act inconclusive, ELG1 genotox -0.3%, FLuc modulator inconclusive, SMN2 splice up 109.2%, Luc counter -8.0% and NPC1 prom act inconclusive.
For Brc1ccc(N/N=C(/N=Nc2nn[nH]n2)c2ccccc2)cc1 the results were Rab9 promoter act -40.9%, ELG1 genotox -2.2%, FLuc modulator 19µM*, SMN2 splice up -116.8%, Luc counter inconclusive and NPC1 prom act -30.5%.
`Cn1ccc(NC(=O)c2ccc(Cl)cc2Cl)n1` gave Rab9 promoter act 2.51µM*, ELG1 genotox inconclusive, FLuc modulator 10.7µM* and NPC1 prom act 3.98µM*.
CCN(CC)CCNC(=O)c1ccc(Cn2c(SCc3ccccc3)nc3cccnc32)cc1 was read as FLuc modulator 13.5µM*.
For COC(=O)Cc1ccc2sc(-c3ccccc3)nc2c1 the results were Rab9 promoter act 2.51µM*, ELG1 genotox 2.59µM*, FLuc modulator 0.675µM*, SMN2 splice up 1.58µM*, Luc counter 12.6µM* and NPC1 prom act 1.58µM*.
Screening O=C(/C=C/c1ccco1)Nc1ccc2c(c1)OCCO2 returned Rab9 promoter act 0.631µM*, ELG1 genotox -5.1%, FLuc modulator 1.9µM*, SMN2 splice up 8.91µM*, Luc counter -16.6% and NPC1 prom act 2.24µM*.
Cc1ccc(-c2csc(N3C(=N)SCC3=O)n2)cc1 was read as Rab9 promoter act 2.82µM*, ELG1 genotox 10.3µM*, FLuc modulator 2.39µM* and NPC1 prom act inconclusive.
COc1cc(/C=N/N=C(\N)c2nonc2N)ccc1O was read as Rab9 promoter act 20.4%, ELG1 genotox inconclusive, FLuc modulator 21.3µM*, SMN2 splice up 17.3%, Luc counter -11.0% and NPC1 prom act 11.8%.
`CCS(=O)(=O)c1ccc(O)c(NC(=O)/C=C/c2ccc(Cl)cc2)c1` gave Rab9 promoter act -2.4%, ELG1 genotox -3.9%, FLuc modulator inconclusive and NPC1 prom act 0.0%.
For CN(C)S(=O)(=O)N1CCC(n2c(C(F)(F)F)nc3cccnc32)CC1 the results were FLuc modulator -3.2%.
CC(=O)Nc1ccc(SCC(=O)N(C)C2CCS(=O)(=O)C2)cc1 (stereo not given) was read as Rab9 promoter act 0.5%, ELG1 genotox 0.0%, FLuc modulator 0.8%, SMN2 splice up -0.8%, Luc counter 3.4% and NPC1 prom act 7.7%.
For COc1ccc(-c2cc(C(=O)N3CCCCCC3)no2)cc1OC the results were Rab9 promoter act inconclusive, ELG1 genotox inconclusive, FLuc modulator 23.9µM* and NPC1 prom act inconclusive.
N/C(=N\N=C\c1cccc(O)c1)c1nonc1N was read as Rab9 promoter act inconclusive, ELG1 genotox inconclusive, FLuc modulator 1.9µM*, SMN2 splice up 18.5%, Luc counter 12.6µM* and NPC1 prom act inconclusive.
COc1cc(NC(=O)c2cc3nc(-c4ccccc4)cc(-c4ccccc4)n3n2)c(OC)cc1Cl was read as FLuc modulator -0.6% and SMN2 splice up 7.1%.
`CCOc1ccc(C(=O)NC(=S)Nc2cccc(S(=O)(=O)NC3=NCCC3)c2)cc1` gave Rab9 promoter act -3.9%, ELG1 genotox inconclusive, FLuc modulator 12µM*, SMN2 splice up 0.4%, Luc counter 0.3% and NPC1 prom act -20.1%.
Screening COc1ccc(-c2cc(C(=O)N3CCN(C(c4ccccc4)c4ccccc4)CC3)no2)cc1 returned Rab9 promoter act -1.0%, ELG1 genotox -9.9%, FLuc modulator -1.6%, SMN2 splice up -30.5%, Luc counter -2.0% and NPC1 prom act -7.4%.
CCOc1ccc(S(=O)(=O)c2c(C(=O)c3ccc(C)cc3)cnc3cc4c(cc23)OCCO4)cc1 was read as Rab9 promoter act -5.4%, ELG1 genotox 0.7%, FLuc modulator 6.3%, SMN2 splice up -18.5%, Luc counter -0.8% and NPC1 prom act 0.9%.
Screening CC[C@@H](C)[C@@H](C(=O)Nc1ccc(C)cc1)N1Cc2ccccc2C1=O returned FLuc modulator 3.2% and SMN2 splice up -5.7%.
For CCc1nnc(NC(=O)c2cc3ccccc3oc2=O)s1 the results were Rab9 promoter act -4.4%, ELG1 genotox inconclusive, FLuc modulator -17.8%, SMN2 splice up -4.4%, Luc counter -7.7% and NPC1 prom act -1.1%.
Screening O=c1c(-c2cc3ccccc3o2)[n+]([O-])c2ccccc2n1OCc1ccccn1 returned Rab9 promoter act inconclusive, ELG1 genotox inconclusive, FLuc modulator 12µM*, SMN2 splice up inconclusive, Luc counter -14.9% and NPC1 prom act inconclusive.
`O=C(CC1CS(=O)(=O)CC1CC(=O)Nc1ccc2c(c1)OCCO2)Nc1ccc2c(c1)OCCO2` (stereo not given) gave Rab9 promoter act 7.2%, ELG1 genotox inconclusive, FLuc modulator 16.9µM*, Luc counter -1.2% and NPC1 prom act 12.4%.
Cc1cc(Br)ccc1NC(=O)c1cc2c(s1)-c1ccccc1SC2 was read as FLuc modulator -8.7% and SMN2 splice up -6.0%.
